# TDP1 cell CPT: DT40-hTDP1 cell growth loss with CPT; chicken DT40 Tdp1-/-;hTDP1 cells + 20 nM CPT, ATP luminescence, 48 h; Potency, µM (doses to about 46.2 µM), without a hit: top-dose activity change, negative = growth inhibition, usual class: inhibitors; hit rate 12% among 420,000; AID 686979; note: % is set by controls: 0 for no effect and ±100 for the full control effect; nearly all actives have a fitted effect of over 55% in size
#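 Chicken DT40 Tdp1-/- cells stably complemented with human TDP1 were seeded at 400 cells/well in medium containing 20 nM camptothecin, exposed to pin-transferred compounds, and grown at 37 °C for at least 48 hr. Viability was read as ATP luminescence.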
# ATXN2 expr inh: reduces ATXN2 reporter expression in HEK-293 cells | HEK-293 ATXN2-luciferase reporter, luminescence, 24 h | Potency, µM (titrated, usually from 57 µM), for inactives: top-dose activity change, negative = inhibition, usual class: inhibitors | hit rate 0.72% among 360,000 | AID 1745845; note: % is set by controls: 0 for no effect and ±100 for the full control effect; nearly all actives have a fitted effect of over 55% in size
#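 ATXN2-luciferase reporter cells (luciferase flanked by upstream and downstream ATXN2 gene portions) were treated 24 h at 37 °C with compounds at up to 57 uM. SteadyGlo luminescence gave expression; GF-AFC fluorescence gave viability.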
# HepG2 viability: kills HepG2 cells in TGF-b inhibitor counter-screen; HepG2 CAGA-GFP viability, ATP luminescence, 18 h; Potency, µM (series often up to 46.1 µM), for the others: at the top dose activity change, negative = cytotoxicity, usual class: cytotoxic; hit rate 0.76% among 410,000
#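 HepG2 CAGA-GFP cells (1000/well, DMEM with 1% FBS) received compound, then TGF-beta at 500 pg/mL final, and were incubated 18 hours at 37 degrees C. Viability was read by CellTiter-Glo luminescence. Media-only wells were set as complete cell-killing and DMSO as no toxicity.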
# DT40 TDP1 no CPT: qHTS for Inhibitors of human tyrosyl-DNA phosphodiesterase 1 (TDP1): qHTS in cells in absence of CPT | hit rate 15% among 420,000 | DT40 Tdp1-/- hTDP1 cells, no CPT, ATP luminescence, 48 h | AID 686978, 2013 | Potency, µM (doses to about 46.2 µM), for inactives: top-dose activity change, negative = growth inhibition, usual class: inhibitors; note: % is set by controls: 0 for no effect and ±100 for the full control effect; nearly all actives have a fitted effect of over 55% in size
#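 No-CPT arm: Tdp1-/-;hTDP1 DT40 cells (400/well) plus compounds, incubated ≥48 hr at 37 °C. Readout CellTiter-Glo luminescence.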
# ATXN viability: reduces viability in counter-screen for ATXN expression inhibitors. S2 cells (HEK-293 line with an ATXN2-luciferase reporter) viability, CellTiter-Fluor protease fluorescence, 24 h. Potency, µM (doses to about 56.7 µM), usual class: cytotoxic. hit rate 0.49% among 400,000. AID 651635; note: nearly all actives have a fitted effect of over 40% in size
# TGFb inhibitor: blocks TGF-b signaling. HepG2 CAGA-GFP TGF-b/SMAD3 reporter, GFP fluorescence, 18 h; TGF-beta stimulated, 500 pg/mL final. hit rate 1.2% among 410,000. Potency, µM (top dose mostly 46.1 µM), without a hit: at the top dose activity, negative = inhibition, most hits filed as inhibitors; note: % is set by controls: 0 for no effect and ±100 for the full control effect; nearly all actives have a fitted effect of over 65% in size
#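 GFP signal (ex488/em500-530) from TGF-beta-stimulated HEPG2 CAGA-GFP cells, 500 pg/mL final, 18 h at 37 degrees C in DMEM plus 1% FBS, normalized to unstimulated and DMSO-stimulated controls.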
# * = called active by the depositor; i = inactive; ? = inconclusive; · = no result given. Only some compounds are listed: those with a hit (about 17% of all), similar ones and a draw of the others. Calls come from the whole dose curve; as a rule, active = well fitted curve in the direction sought with a large enough effect; inconclusive = small, poorly fitted or top-dose-only effect, or another doubt; inactive = no such curve, though single readings can be large; an effect the other way counts as inactive or inconclusive. Potency is the fitted concentration of half-maximal effect.
SMILES,TDP1 cell CPT,ATXN2 expr inh,HepG2 viability,DT40 TDP1 no CPT,ATXN viability,TGFb inhibitor
Oc1cc(CNC2CCCCC2)c(O)cc1CNC1CCCCC1,18µM*,-6%,-8%,5.8µM*,?,-2%
CCOC(=O)c1c(C)oc2nc(C)nc(N3CCN(c4ccc(C)cc4C)CC3)c12,-8%,-1%,-6%,?,i,2%
CCc1ccccc1NC(=O)CSc1nc2n[nH]c(C)c2c(=N)n1-c1ccc(OC)cc1,9.2µM*,16%,-15%,8.2µM*,i,?
N#CCC(=O)c1ccccc1Oc1ccc(Cl)cc1,2%,·,12%,-15%,i,-4%
CCCCOc1ccc(C(=O)NCC2(N3CCN(C)CC3)CCCCC2)cc1,?,·,-20%,18µM*,·,0%
Fc1cccc(/C=N/NC(=S)Nc2ccccc2Cl)c1,6.5µM*,51%,-16%,2.6µM*,i,?
Cc1ccc(C(=O)Cc2ccccc2)o1,-16%,3%,-10%,-1%,i,-17%
CC(=O)N1c2c(cc(Br)cc2S(=O)(=O)N2CCN(c3cccc(Cl)c3)CC2)CC1C (centres undefined),10µM*,5%,-19%,9.2µM*,i,?
CC(C)n1c(SCC(=O)Nc2nc3ccccc3s2)nc2c1c(=O)n(C)c(=O)n2C,16µM*,?,-18%,21µM*,i,-6%
CCc1ccc(C(C)NC(=O)c2cc(C)oc2C)cc1 (centres undefined),21µM*,-14%,-14%,23µM*,i,-10%
O=C(Cc1ccccc1[N+](=O)[O-])c1ccc2c(c1)OCO2,-1%,31%,12%,-18%,?,10%
Cc1nnc2c3ccccc3nc(Nc3ccc(F)cc3Cl)n12,-19%,·,15%,-28%,·,-2%
CC(=O)O[C@@]1(C(C)=O)CCC2C3C=C(C)C4=CC(=O)CCC4(C)C3CCC21C (some centres undefined),-6%,·,·,-15%,·,·
CCN(C(=O)CN1C(=S)NC(C)(C)CC1C)c1ccc(C)c(C)c1 (centres undefined),15µM*,-20%,-4%,23µM*,i,9%
O=C(NC1CCCC1)c1ccc(CS(=O)(=O)c2ccc(Br)cc2)o1,-25%,-6%,3%,-29%,i,5%
CN1C(=O)/C(=C\C(=O)c2cccs2)c2ccccc21,13µM*,?,-19%,9.2µM*,?,?
COc1ccccc1CNC(=O)[C@@H](NC(=O)C1CCN(C(=O)[C@@H]2CCCN2C(=O)OC(C)(C)C)CC1)C(C)C,0%,1%,1%,-10%,i,12%
CN(CC(=O)Nc1cccc(S(=O)(=O)N2CCOCC2)c1)CC(=O)Nc1ccc(Cl)c(C(F)(F)F)c1,15µM*,?,-2%,7.3µM*,?,?
O=C(Oc1coc(CSc2ncccn2)cc1=O)c1ccccc1[N+](=O)[O-],-17%,·,-3%,?,?,-16%
Cc1ccc(-c2nn(C)c(=O)c3ccccc23)cc1S(=O)(=O)NCCCN(C)C,1%,·,-25%,0%,·,·
O=C(c1ccc(N2CCN(S(=O)(=O)c3ccccc3)CC2)c([N+](=O)[O-])c1)N1CCOCC1,?,-9%,-31%,21µM*,i,-18%
COc1ccc2[nH]c(=O)c(CN(c3ccccc3)S(=O)(=O)c3ccccc3)cc2c1,?,-8%,22%,21µM*,?,17%
COc1cccc(NC(=O)c2cn(C3CCCCC3)c(=O)c3c2c2ccccc2n3C)c1,-24%,·,1%,?,·,1%
CC(=O)c1cccc(NC(=S)NCc2ccccc2)c1,-3%,0%,3%,-15%,i,9%

# Bioassay records (PubChem BioAssay)
